This is a sample that favours compounds with a hit; in the whole collection about 2.4% have one here.
FEN1 inh = qHTS Assay for the Inhibitors of Human Flap endonuclease 1 (FEN1); Potency, µM (highest dose often 114 µM), for inactives: top-dose activity change, negative = inhibition, usual class: inhibitors; Recombinant FEN1 flap cleavage, fluorescence, 15 min; 390,000 tested, 0.35% active; P39748; AID 588795, 2011; further: on the % scale 0 is the no-effect control and ±100 the full control effect; nearly all actives have a fitted effect of over 65% in size
Target sequence (P39748 whole entry, looked up): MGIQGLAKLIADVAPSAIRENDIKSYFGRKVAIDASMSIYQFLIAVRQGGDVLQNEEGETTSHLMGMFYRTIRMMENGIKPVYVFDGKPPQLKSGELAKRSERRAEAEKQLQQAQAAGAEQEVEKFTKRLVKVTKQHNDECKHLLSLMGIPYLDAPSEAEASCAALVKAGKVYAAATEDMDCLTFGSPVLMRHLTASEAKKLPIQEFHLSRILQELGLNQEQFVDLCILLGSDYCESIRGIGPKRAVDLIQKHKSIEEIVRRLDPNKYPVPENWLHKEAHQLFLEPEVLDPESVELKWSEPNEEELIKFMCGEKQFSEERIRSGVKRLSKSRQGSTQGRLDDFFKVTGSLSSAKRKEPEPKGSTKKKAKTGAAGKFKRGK
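Quantitative HTS format: each compound was titrated, incubated with 10 nM nuclease for 15 min at room temperature, then challenged with flap substrate at 50 nM final. Signal change over 15 min gave concentration–effect curves.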
Pol kappa inh = qHTS for Inhibitors of Polymerase Kappa; Potency, µM (top dose mostly 107 µM), for inactives: at the top dose activity, negative = inhibition, hits mostly inhibitors; 400,000 tested, 0.53% active; purified Pol kappa, fluorescent DNA synthesis assay, 10 min; further: on the % scale 0 is the no-effect control and ±100 the full control effect
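First, compounds were pin-transferred onto 10 nM Pol kappa. After 15 min at room temperature, substrate was added to 50 nM final. Fluorescence was then measured kinetically at 0 and 10 min.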
POLB inh = qHTS Assay for Inhibitors of DNA Polymerase Beta. P06746. Pol beta primer extension/strand displacement, fluorescence kinetic. Potency, µM (titrated, usually from 114 µM), without a hit: at the highest dose activity change, negative = inhibition, most hits filed as inhibitors. 340,000 tested, 1.3% active. AID 485314, 2010; further: on the % scale 0 is the no-effect control and ±100 the full control effect
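Human Pol beta at 10 nM; strand-displacement substrate 50 nM final. Compound exposure 15 min at room temperature before start, reaction 10 min at room temperature.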
POLH inh = qHTS for Inhibitors of Polymerase Eta | DNA polymerase eta (Homo sapiens), Q9Y253 | recombinant Pol eta, fluorescent DNA replication assay | Potency, µM (series often up to 114 µM), inactives show top-dose activity change, negative = inhibition, hits mostly inhibitors | 390,000 tested, 1.2% active; further: on the % scale 0 is the no-effect control and ±100 the full control effect
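Fluorescent replication assay: 50 nM final substrate added after a 15 min room-temperature compound preincubation with 10 nM enzyme. Signal taken at 0 min and again at 10 min.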
POLI inh = qHTS for Inhibitors of Polymerase Iota; DNA polymerase iota (Homo sapiens), Q9UNA4; Pol iota fluorescent replication assay, 10 min; Potency, µM (doses to about 115 µM), for inactives: at the highest dose activity, negative = inhibition, usual class: inhibitors; 390,000 tested, 1% active; AID 588590, 2011
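Fluorescent replication assay read twice, at 0 min and 10 min after adding 50 nM (final) substrate. Enzyme (10 nM) and compounds were first incubated 15 min at room temperature; enzyme-free buffer wells were negative controls.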
WRN inhibitor = qHTS for Inhibitors of WRN Helicase | Bifunctional 3'-5' exonuclease/ATP-dependent helicase WRN (Homo sapiens), Q14191 | WRN helicase unwinding, fluorescent forked duplex, kinetic | Potency, µM (titrated, usually from 114 µM), for inactives: top-dose activity change, negative = inhibition, actives largely listed as inhibitors | 360,000 tested, 0.46% active | AID 651768, 2012; further: on the % scale 0 is the no-effect control and ±100 the full control effect; nearly all actives have a fitted effect of over 55% in size
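Screening of the MLSMR collection measured strand separation of a quenched forked DNA duplex (100 nM) by 20 nM WRN with 2 mM ATP, all final. Compounds were preincubated with enzyme 15 min at room temperature.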
The depositor's hits bear a star; u = inconclusive; x = no result given; [ ] = another dose, or the depositor's remark. The call rests on the fitted dose curve; in most records, active means well fitted curve in the direction sought with a large enough effect; inconclusive means small, poorly fitted or top-dose-only effect, or another doubt; inactive means no such curve, though single readings can be large; an effect the other way counts as inactive or inconclusive. Potency means the concentration at half of the fitted maximal effect.

SMILES	FEN1 inh	Pol kappa inh	POLB inh	POLH inh	POLI inh	WRN inhibitor
CN(C)c1ccc(-c2nn3c(-c4cc(-c5ccccc5)n[nH]4)nnc3s2)cc1	2%	-8%	x	x	3%	x
N/C(=N\OC(=O)c1ccc(Br)cc1)c1cccc([N+](=O)[O-])c1	0%	-9%	18µM*	1%	u	-4%
Cc1ccccc1-c1cc(C(=O)N2CCCC2)c2ccccc2n1	1%	u	u	u	25µM*	-22%
Cc1cc(C)cc(NS(=O)(=O)c2ccc3[nH]cc(C(=O)N4CCCCCC4)c(=O)c3c2)c1	-13%	-14%	19%	-5%	-13%	x
COC(=O)c1c(NC(=O)C2CC=CCC2C(=O)O)sc(C(N)=O)c1C (configuration not stated)	0%	-17%	3%	u	14µM*	u
O=C(O)COc1ccc(/C=C/C(=O)c2ccc3ccccc3c2)cc1	-8%	-13%	-11%	25µM*	18µM*	u
Cc1cc(/C=N/Nc2ccc([N+](=O)[O-])cn2)c(C)n1-c1ccccc1	-2%	-12%	-1%	-14%	24%	-12%
CN(C)c1ccc(/C=C/N2C=CCc3c2ccc2ccccc32)cc1	11µM*	50µM*	x	x	u	x
CC(=C/c1ccco1)/C=N/NC(=O)c1ccncc1	5%	-15%	2%	-23%	26%	-4%
CCOC(=O)c1c(NC(C)=O)sc2c(OCC(O)CN(CC)CC)c(Br)ccc12 (configuration not stated)	22µM*	-12%	u	-4%	u	15%[11.6 µM]
COc1cc(C2Nc3cccc4cccc(c34)N2)ccc1OC(C)=O	40µM*	-19%	-22%	14µM*	u	-30%
Nc1c(C(=O)OCC(=O)Nc2cccc([N+](=O)[O-])c2)[nH]c(=O)[nH]c1=O	u	-32%	x	25µM*	u	u
CCOc1ccc(S(=O)(=O)Nc2cc3c(C(=O)OC)c(COC)oc3c3ccccc23)cc1	0%	-17%	u	-17%	22%	x
S=c1[nH]nc(-c2ccccn2)n1/N=C/c1ccc(-c2ccccc2Cl)o1	-10%	-15%	22µM*	1%	43%	-20%
CC(C)(C)n1ncc2c(=O)n(Cc3ccc(Cl)c(SC(F)(F)F)c3)cnc21	-3%	-18%	x	x	-4%	x
Cc1nc2nc(NCc3ccc(Cl)cc3)[nH]n2c(=O)c1Cc1ccccc1	4%	9%	-9%	1%	1%	x
O=c1cc(-c2cccc(O)c2O)oc2ccccc12	x	13µM*	x	x	x	x
O=C(NCCO)c1ccc2nc(-c3ccco3)c(-c3ccco3)nc2c1	45µM*	25µM*	50µM*	3.5µM*	2.5µM*	11µM*
COc1cc(OC)c(/C=C/c2c3ccccc3cc[n+]2C)c(OC)c1	u	-14%	x	x	u	x
Nc1nonc1-c1nc2ccccc2n1CC(=O)N/N=C/c1ccc(-c2ccccc2C(=O)O)o1	1%	u	16µM*	32µM*	u	-27%[57.1 µM]
Cc1ccc(C2C(C#N)=C(N)SC(N)=C2C#N)cc1	-5%	-10%	0%	-5%	3%	-29%
CC(=O)Nc1ccc(/C(C)=N/NC(=O)c2ccc(F)cc2)cc1	-7%	-13%	31%	-12%	142%	-2%
N#C/C(=C/c1cn(Cc2ccc(F)cc2)c2ccccc12)C(=O)Nc1cccc(Cl)c1	89µM*	u	1%	-17%	56µM*	x
CC(C)(C)n1ncc2c(=O)n(Cc3ccc(SC(F)(F)F)cc3)cnc21	0%	10%	x	x	13%	x
CC/C=C\C/C=C\C/C=C\CCCCCCCCCCCC(=O)O	x	-1%[19.4 µM]	x	x	x	x
SMILES	FEN1 inh	Pol kappa inh	POLB inh	POLH inh	POLI inh	WRN inhibitor
CN1CCC(=O)N(C(CSc2ccc(Br)cc2)c2ccccc2)CC1 (configuration not stated)	-21%	2%	x	x	-15%	x
CCOc1cccc(C=NNc2ccc(S(=O)(=O)Nc3ccccc3C(=O)O)cc2[N+](=O)[O-])c1O	-31%	7%	x	-29%	8%	-8%
CCOc1cc(/C=C(\C#N)C(=O)Nc2cccc(C(=O)O)c2)cc(Br)c1OC(=O)c1ccc(OC)cc1	-29%	u	16µM*	79µM*	u	u
C[C@@H]1NC(=O)c2cc([N+](=O)[O-])cc(I)c2OCC[C@@H](C(=O)NC(CC(=O)O)C(N)=O)NC(=O)[C@H](CCC(=O)O)NC1=O (some centres not stated)	1%	u	-7%	18µM*	u	0%
Oc1cc2cc(-c3csc(-c4ccc(F)cc4)n3)cc3c2n1CCC3	-1%	-9%	x	x	28%	x
Cc1ccc(-n2cccc2/C=C2\C(=N)N3N=C(C(C)C)SC3=NC2=O)cc1	u	-11%	28µM*	-12%	12%	-6%
NS(=O)(=O)c1ccc(CCNc2nc3c(-c4cccc(F)c4)nnn3c3ccccc23)cc1	1%	-6%	22%	u	10%	-22%
Oc1cccc(/C=N/N2CCCCC2)c1O	-5%	-20%	u	-1%	u	-4%
Fc1ccc(-n2cc(-c3ccccc3)c3c(=S)nc[nH]c32)cc1	-12%	u	4%	-29%	79µM*	-4%
CC(=O)Nc1cccc(NC(=O)CSc2nnc(NC(=O)c3ccco3)s2)c1	-7%	0%	12%	u	6%	-36%
CCN1/C(=C/c2cc[n+](C)cc2)C=Cc2cc(C)ccc21	u	-20%	22µM*	u	u	-21%[57.1 µM]
NCc1ccccc1CC(=O)N[C@@H]1C(=O)N2C(C(=O)O)=C(CSc3nnnn3CC(=O)O)CS[C@@H]12	x	-13%[19.4 µM]	x	x	x	x
Cc1coc2c(C)c3oc(=O)c(CCC(=O)N[C@@H](C)C(=O)N[C@@H](Cc4ccccc4)C(=O)O)c(C)c3cc12	-2%	u	u	28µM*	-12%	-18%
O=C(CSc1nc(-c2ccccc2)no1)N1CCN(c2ccccc2F)CC1	-3%	-9%	1%	-12%	89µM*	x
CCc1c(O)cc(=O)n(-c2ccccc2)c1-c1ccccc1	u	-16%	22µM*	32µM*	u	u
O=C1NNC(c2ccccc2)=N/C1=C\c1ccccc1Cl	2%	1%	-3%	-32%	u	-34%
O=C(COC(=O)c1cc(S(=O)(=O)N2CCc3ccccc3C2)ccc1Cl)NCc1ccco1	-18%	u	40µM*	20µM*	u	u
O=C(Cc1ccccc1)Nc1ccc(C(=O)Nc2ccc(O)cc2)cc1	6%	-5%	-17%	-22%	19%	-12%
Cc1ccc(NC(=O)N/C=C/c2ccco2)c(C)c1	u	u	u	79µM*	u	-23%[57.1 µM]
CCn1c2ccccc2c2nnc(SCc3ccc(C(=O)OC)o3)nc21	-9%	-6%	35µM*	-10%	3%	-11%
